According to PubChem BioAssay (NCI):
Compounds without any hit were thinned out: in the full panel of roughly 83,000, 20% have a hit.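 Activity criterion: percent growth below 10, measured after cells in 96-well plates were exposed to a single compound concentration for 48 hours.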 Values without a mark were called inactive. Active and inactive are the calls of the source.

Experiments:
Assay in all cases: NCI-60 one-dose screen, 48 h (100 = growth as untreated, 0 = no growth, -100 = all killed)
Conditions in all cases: 10 µM unless noted
NCI-H23 lung = test system: NCI-H23 lung
NCI-H226 lung = test system: NCI-H226 lung
NCI-H322M lung = test system: NCI-H322M lung
HOP-62 NSCLC = test system: HOP-62 NSCLC
NCI-H460 lung = test system: NCI-H460 lung
HOP-92 NSCLC = test system: HOP-92 NSCLC
NCI-H522 lung = test system: NCI-H522 lung
A549/ATCC NSCLC = test system: A549/ATCC NSCLC
786-0 renal = test system: 786-0 renal
COLO 205 colon = test system: COLO 205 colon

| Compound | growth (NCI-H23 lung) | growth (NCI-H226 lung) | growth (NCI-H322M lung) | growth (HOP-62 NSCLC) | growth (NCI-H460 lung) | growth (HOP-92 NSCLC) | growth (NCI-H522 lung) | growth (A549/ATCC NSCLC) | growth (786-0 renal) | growth (COLO 205 colon) |
| --- | --- | --- | --- | --- | --- | --- | --- | --- | --- | --- |
| CCCCCCCCCCCCNC(=O)[C@H]1CSC(c2ccc(OC)c(F)c2)N1 (stereo not given in full) | -78.2% (active) | -71.4% (active) | -98.4% (active) | -81.8% (active) | -71.8% (active) | -93.8% (active) | -73.5% (active) | -88.5% (active) | -96.6% (active) | -81.5% (active) |
| O=C1/C(=C/c2ccc(Cl)cc2Cl)CN(S(=O)(=O)c2ccccc2)C/C1=C\c1ccc(Cl)cc1Cl | -37.6% (active) | 58.3% | -0.804% (active) | -2.25% (active) | -24.1% (active) | -3.29% (active) | -34.1% (active) | 3.06% (active) | -81.2% (active) | -15.9% (active) |
| CCOC(=O)N1CCN(c2nc(Nc3cc(C)[nH]n3)c3ccccc3n2)CC1 | 65.8% | 34.8% | 88.5% | 49.6% | 23.1% | 31.3% | 10.4% | 34.4% | 44% | 14% |
| CCC(c1ccccc1)C(CC)c1ccc(O)c(O)c1 (stereo not given) | 89.5% | 97.4% | 96.1% | 124% | 107% | 83.6% | 85.2% | 98.6% | 98.9% | 125% |
| COc1ccc(OCC(=O)Nc2ccc(-c3nc4ccccc4s3)cc2C)cc1 | 69.3% | 51% | 94.7% | 89.5% | 95.5% | 68.4% | 61.6% | 86.2% | 88.8% | 120% |
| CCc1ccccc1NC(=O)c1sc2nc3c(cc2c1N)C(=O)CCC3 | 38.2% | 67.3% | 46.3% | 35.5% | 6.42% (active) | 84.8% | -11.6% (active) | 21.5% | 35.1% | -7.87% (active) |
| C/C(Cc1ccc(Cl)cc1)=C(\c1ccc(OCCN2CCCCCC2)cc1)c1ccc(OC(=O)C2CCCCC2)cc1 | 74.8% | 79.2% | 70.5% | 81.5% | 34.7% | 29.1% | 64.8% | 66.5% | 70% | -21.8% (active) |
| COc1ccccc1-c1ccc2c(N)c(C(=O)c3ccc4c(c3)OCO4)sc2n1 | 82.1% | 96.7% | 94.7% | 73.3% | 60.2% | 67.8% | 18.6% | 46.1% | 86% | 89.1% |
| Cc1sc2nc3[nH]/c(=C\c4ccc(Cl)cc4)c(=O)n3c(=O)c2c1C | 103% | 100% | 103% | 110% | 104% | 92.7% | 88.1% | 94.1% | 95.1% | 112% |
| O=C1c2cc3c(cc2-c2c1c1cc(Cl)c(Cl)cc1c(=O)n2C[C@H](O)CO)OCO3 | -55.7% (active) | -62% (active) | -16% (active) | -54.3% (active) | -0.391% (active) | -31.9% (active) | -29% (active) | -47.3% (active) | -44.3% (active) | -39.4% (active) |
| COc1cccc(-c2cn3c(ccc4ccccc43)n2)c1 | 49.8% | 43.9% | 56.4% | 25.8% | 17.8% | 64.2% | 15.9% | 55% | 44.4% | 11.4% |
| Oc1cc(O)c2c(=S)cc(-c3ccc(Cl)cc3)oc2c1 | 4.05% (active) | 73.6% | 60.4% | 46.4% | 21% | -21.9% (active) | -1.71% (active) | 53.6% | 74.6% | 85.8% |
| O=C1c2cccnc2C(=O)c2c1c(C(=O)OCCN1CCOCC1)c1ccccn21 | -38.4% (active) | -28.4% (active) | -55.4% (active) | -34% (active) | -31.2% (active) | 8.96% (active) | -30.2% (active) | -48.7% (active) | 2.64% (active) | -53.5% (active) |
| COc1cc(/C=C2\CN(C(=O)CCN3CCC(=NO)CC3)C/C(=C\c3cc(OC)c(OC)c(OC)c3)C2=O)cc(OC)c1OC | -21.9% (active) | -6.36% (active) | -89.2% (active) | -47.2% (active) | -64% (active) | -49.2% (active) | -74.7% (active) | 2.51% (active) | -38.6% (active) | -85.8% (active) |
| Cc1cc(Nc2nc(N3CCN(C)CC3)nc3ccccc23)n[nH]1 | 91.6% | 81.6% | 86.4% | 81.4% | 69.6% | 59.8% | 41.2% | 65.2% | 59.8% | 58% |
| NCCN1CCN(c2nccc(-c3ccc4ccccc4c3)n2)CC1 | 87.2% | 81.9% | 54.4% | 74.9% | 17.6% | 27.7% | 81.3% | 52.3% | 47.6% | -78.1% (active) |
| CC[C@H](Nc1cc(C)nc(N)n1)c1nc2cccc(NCc3ccc(C(=O)NO)cc3)c2c(=O)n1-c1ccccc1 | -6.84% (active) | 64.7% | 47.7% | 34.5% | 30.1% | -3.07% (active) | -63.7% (active) | 60.1% | 44.1% | -51.8% (active) |
| CCOC(=O)/C=C/c1ccc(C(=O)OCC)[nH]1 | 72.3% | 89% | 57.4% | 76.7% | 14.3% | 53.8% | 54.4% | 40.3% | 90.2% | 16.2% |
| CC(C)[C@H]1COC(=O)N1[C@@H]1C(=O)N([C@@H](CCC(=O)N2CCN(C3CCCC3)CC2)C(=O)N[C@@H]2CCCc3ccccc32)[C@@H]1/C=C/c1cccc(Br)c1 | 64.7% | 74% | 39.3% | 59.5% | 31.6% | 44.7% | 27.4% | 25.7% | 44.3% | 24% |
| CC1=C(NCCN2CCCC2)C(=O)c2c(OCc3ccc(C(F)(F)F)cc3)cccc2C1=O | 90.2% | 91.3% | 91% | 86.9% | 68.9% | 32.5% | 100% | 85% | 67% | 82.4% |
| Oc1ccccc1N=Cc1c(O)ccc2ccccc12 | 88.2% | 87.3% | 82.6% | 83.7% | 81.3% | 58.3% | 81% | 95.4% | 86.2% | 108% |
| O=C(/C=C/c1cccc(Br)c1)c1ccccc1 | 98.7% | 92.8% | 97.7% | 70% | 104% | 79% | 64.1% | 72.7% | 72.3% | 99.7% |
| COc1c(C2CC(=O)Nc3c2cnn3Cc2ccco2)cc2c(c1OC)OCO2 (stereo not given) | 29.9% | 44.7% | 55.4% | 12.2% | 2.88% (active) | 48.9% | -2.1% (active) | 27.6% | 35.4% | -49.1% (active) |
| CCC(=O)Oc1ccc(/C(=C(\C)c2ccccc2)c2ccc(OCCN(CC)CC)cc2)cc1 | 89.1% | 95.8% | 96.2% | 95.3% | 80.9% | 61% | 73.5% | 84.9% | 70.1% | 74.6% |
| CCCCCC(=O)Oc1ccc(/C(=C(\C)c2ccccc2)c2ccc(OCCN(CC)CC)cc2)cc1 | 79.8% | 93.3% | 81% | 91.7% | 52.3% | 52.8% | 62.4% | 67.7% | 57.4% | 15% |
| O=[N+]([O-])c1cccc(C2CC(c3ccccc3)=Nc3ccccc3S2)c1 (stereo not given) | 87.9% | 96.6% | 99.6% | 98.5% | 106% | 91.1% | 76.7% | 88.6% | 97.1% | 98.9% |
| CCC(C)[C@@H]1NC(=O)[C@@H]2CCCN2C(=O)[C@H](Cc2ccccc2)NC(=O)[C@@H]2CCCN2C(=O)[C@H](Cc2ccccc2)NC(=O)[C@@H]2CCCN2C(=O)[C@H](Cc2ccccc2)NC1=O (stereo not given in full) | 113% | 109% | 127% | 103% | 104% | 95.3% | 96.3% | 101% | 109% | 108% |
